# From publication PMC5540273 (PLoS ONE, 2017)
# Experiments:
# Conditions in all cases: concentration: 1 μM, replicates: in singlicate; n = 1
# NIM1 = test system: T1, NIM1
# T1 construct: gene MGC42105
# NLK = test system: NLK
# OSR1 = test system: T2, OSR1
# T2 construct: gene OXSR1
# PAK1 = test system: PAK1
# PAK2 = test system: PAK2
# PAK3 = test system: PAK3
# PAK4 = test system: PAK4
# PAK6 = test system: PAK6
# PAK7 = test system: PAK7
# PCTK1 = test system: T3, PCTK1
# T3 construct: gene CDK16
# 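Also: KINOMEscan kinase panel screen.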
SMILES,%Inh (NIM1) [%],%Inh (NLK) [%],%Inh (OSR1) [%],%Inh (PAK1) [%],%Inh (PAK2) [%],%Inh (PAK3) [%],%Inh (PAK4) [%],%Inh (PAK6) [%],%Inh (PAK7) [%],%Inh (PCTK1) [%]
O=C1NC(=O)C(c2ccccc2Cl)=C1Nc1cccc(Cl)c1 [SB-342409],4,22,2,24,17,0,0,7,0,34
CS(=O)(=O)c1cccc(CNc2nc(Nc3ccc4c(c3)CCC(=O)N4)ncc2C(F)(F)F)c1,5,0,0,0,0,0,0,0,0,0
CN(C)c1ncnc2nc[nH]c12 [SKF-31736],4,0,0,8,43,12,6,0,15,17
CCn1cnc2c(NCc3ccccc3)ncnc21 [SKF-96418],17,0,0,11,42,0,0,0,0,0
CCNc1nccc(-c2c(-c3ccc(F)cc3)ncn2C2CCN(C)CC2)n1,0,95,0,7,8,0,2,30,0,0
NCCC(NC(=O)c1cc(Br)c(-c2ccnc3[nH]ccc23)s1)c1ccccc1.O=C(O)C(F)(F)F.O=C(O)C(F)(F)F (stereo not drawn) [GSK1307810],7,3,10,19,56,76,74,62,86,1
O=C(Nc1c(F)cccc1F)c1cc(C(=O)c2ccccc2F)c[nH]1 [GSK1326180],0,0,34,0,0,0,0,0,0,0
COc1ccc(C)c(Nc2ccnc(Nc3ccc(-c4cnc[nH]4)cc3)n2)c1.Cl [GW784041],0,13,0,0,12,20,6,10,0,0
CN(C)CCNS(=O)(=O)c1ccc(-c2ccnc3[nH]ccc23)cc1 [GSK977620],13,20,30,34,32,71,56,64,58,7
